Most compounds without a hit are left out; they make up all but 15% or so of the library.
RORgamma inh: qHTS for inhibitors of ROR gamma transcriptional activity; Drosophila S2 Gal4-RORgamma UAS-luciferase reporter, 20 h; Potency, µM (series often up to 53.6 µM), most hits filed as inhibitors; 310,000 compounds, 5.4% hits; note: nearly all actives have a fitted effect of over 60% in size
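Drosophila S2 cells stably expressing Gal4-DBD/mouse RORγ fusion under metallothionein promoter plus UAS-luciferase; compound 1 h, then 700 uM CuSO4 induction for 20 h at ambient temperature; inhibition read as reduced luminescence.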
TDP1 cell CPT: qHTS for Inhibitors of human tyrosyl-DNA phosphodiesterase 1 (TDP1): qHTS in cells in presence of CPT; chicken DT40 Tdp1-/-;hTDP1 cells + 20 nM CPT, ATP luminescence, 48 h; Potency, µM (series often up to 46.2 µM), most hits filed as inhibitors; 420,000 compounds, 12% hits; AID 686979, 2013; note: nearly all actives have a fitted effect of over 55% in size
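Chicken DT40 Tdp1-/- cells complemented with human TDP1, 400 cells/well, exposed to compounds plus 20 nM camptothecin for at least 48 h at 37 C; viability read as ATP content by CellTiter-Glo luminescence.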
Gal4-VP16 FLuc: VP16 counterscreen qHTS for inhibitors of ROR gamma transcriptional activity. Drosophila S2 Gal4-VP16 UAS-luciferase, luminescence, 20 h. Potency, µM (doses to about 53.6 µM), actives largely listed as inhibitors. 310,000 compounds, 3.5% hits;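 note: Gal4-VP16 expression switched on by copper sulfate through the metallothionein promoter; nearly all actives have a fitted effect of over 50% in size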
TDP1 cell noCPT: qHTS for Inhibitors of human tyrosyl-DNA phosphodiesterase 1 (TDP1): qHTS in cells in absence of CPT | DT40 Tdp1-/- hTDP1 cells, no CPT, ATP luminescence, 48 h | Potency, µM (titrated, usually from 46.2 µM), actives largely listed as inhibitors | 420,000 compounds, 15% hits; note: nearly all actives have a fitted effect of over 55% in size
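Seeded 400 DT40-hTDP1 cells/well (vehicle DMSO, no 20 nM CPT); pinned compounds; ≥48 hr at 37 °C; CellTiter-Glo luminescence as viability measure.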
ELG1 DNA repair: qHTS screen for small molecules that inhibit ELG1-dependent DNA repair in human embryonic kidney (HEK293T) cells expressing luciferase-tagged ELG1 | HEK293T ELG1-luciferase reporter, luminescence, 16 h; DNA damage induced by 5-fluorouridine | Potency, µM (series often up to 46.1 µM), actives largely listed as inhibitors | 330,000 compounds, 2.3% hits; note: nearly all actives have a fitted effect of over 55% in size
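Reporter activity after DNA damage by 5-fluorouridine is monitored. Compound-treated cells incubate 16 hr at 37 °C, then ONE-Glo is added for 30 min before luminescence reading.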
ALOX12 inh: Primary qHTS assay for inhibitors of human arachidonate 12S-lipoxygenase (ALOX12): Round 2. Polyunsaturated fatty acid lipoxygenase ALOX12 (Homo sapiens), P18054. purified 12hLO, xylenol orange hydroperoxide absorbance. Potency, µM (doses to about 108 µM), hits mostly inhibitors. 580,000 compounds, 1.1% hits. AID 1671190, 2021
Target sequence (P18054 whole entry, looked up): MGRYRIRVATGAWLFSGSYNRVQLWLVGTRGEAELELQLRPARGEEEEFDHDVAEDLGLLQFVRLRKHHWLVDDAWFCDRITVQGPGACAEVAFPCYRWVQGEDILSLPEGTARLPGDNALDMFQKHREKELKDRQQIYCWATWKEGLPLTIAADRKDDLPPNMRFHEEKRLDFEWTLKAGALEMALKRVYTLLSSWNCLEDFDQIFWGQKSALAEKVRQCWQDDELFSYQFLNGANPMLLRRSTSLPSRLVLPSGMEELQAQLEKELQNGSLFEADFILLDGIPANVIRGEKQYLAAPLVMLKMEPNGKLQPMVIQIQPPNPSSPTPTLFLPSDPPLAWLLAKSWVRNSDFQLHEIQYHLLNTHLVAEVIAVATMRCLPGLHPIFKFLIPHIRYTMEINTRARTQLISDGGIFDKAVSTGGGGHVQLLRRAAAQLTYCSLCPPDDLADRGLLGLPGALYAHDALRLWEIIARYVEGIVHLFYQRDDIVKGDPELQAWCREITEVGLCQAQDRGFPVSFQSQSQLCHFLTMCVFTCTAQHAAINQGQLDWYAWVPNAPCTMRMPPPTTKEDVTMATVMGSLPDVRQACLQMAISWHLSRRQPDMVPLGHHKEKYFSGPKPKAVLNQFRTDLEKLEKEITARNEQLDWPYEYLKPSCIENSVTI
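Purified human 12hLO at 150 nM in 25 mM Hepes, 0.01% Triton X-100, pH 7.0, preincubated 15 min at room temperature with compound. Reaction started with 40 uM arachidonic acid, 30 min at room temperature. Hydroperoxide measured by Fe-xylenol orange, 573/405 nm absorbance ratio.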
Hits are given with their value; i = inactive; ? = inconclusive; nt = no result shown; ! = not active in a repeat; [ ] = remark or other dose. Calls come from the whole dose curve; as a rule, active = well fitted curve in the direction sought with a large enough effect; inconclusive = small, poorly fitted or top-dose-only effect, or another doubt; inactive = no such curve, though single readings can be large; an effect the other way counts as inactive or inconclusive.

SMILES | RORgamma inh | TDP1 cell CPT | Gal4-VP16 FLuc | TDP1 cell noCPT | ELG1 DNA repair | ALOX12 inh
OCCCn1c(C2CCCN2c2nc(-c3ccc(F)cc3)cs2)nc2cc(Cl)c(N3CCCCC3)cc21 (configuration not stated) | nt | ? | nt | 20.6µM | nt | i
CCC(C)NC(=O)CSc1nnc(-c2cc(OC)c(OC)c(OC)c2)c(-c2cc(OC)c(OC)c(OC)c2)n1 (configuration not stated) | 2.82µM | i | ? | i | ? | i
O=C(Nc1ccc(Br)cc1Cl)c1cnccn1 | i | i | i | i | ? | 31.6µM
CC1CCCCN1CC(=O)NCCc1c[nH]c2ccccc12 (configuration not stated) | nt | nt | nt | nt | nt | i
COc1ccc(-c2cn[nH]c2-c2ccc(OCCN3CCCCC3)cc2O)cc1 | nt | nt | nt | nt | nt | i
COCc1nnc(NC(=O)c2ccc(S(=O)(=O)N(CC(C)C)CC(C)C)cc2)o1 | 0.631µM | ? | 2.51µM | ? | ? | i
Cc1ccc(CNC(=O)c2c(C)noc2-c2ccc3c(c2)OCO3)o1 | nt | nt | nt | nt | nt | i
CC(C)(C)c1ccc(OCc2ccc(C(=O)N3CCOCC3)o2)cc1 | ? | ? | ? | 26µM | ? | i
COc1ccc(-c2c(C(F)(F)F)oc3cc(OCC(=O)OC(C)C)ccc3c2=O)cc1OC | nt | nt | nt | nt | nt | i
Cc1c(C(=O)OCC(=O)c2c(N)n(CC(C)C)c(=O)n(C)c2=O)oc2ccccc12 | ? | ? | i | 23µM | 10µM | i
Cc1cc2c(cc1C)N(C(=O)CCl)CC(=O)N2 | nt | 2.31µM | nt | 2.59µM | nt | nt
CCC(CC)c1nnc(NC(=O)c2cc(C(=O)OC)cc([N+](=O)[O-])c2)s1 | 7.1µM | i | ? | i | i | i
CC1(CCc2ccc3c(c2)OCO3)NCCc2c1[nH]c1ccccc21 (configuration not stated) | i | ? | i | 18.4µM | i | ?
CCCCc1c(-c2ccccc2Br)ncn1CCc1ccccc1OC | nt | 15µM | nt | 21µM | nt | ?
CC(C)(C)n1ncc2c(=O)n(Cc3ccc(Cl)cc3Cl)cnc21 | ? | 16µM | ? | 15µM | i | i
O=C(c1c(OCC2CC2)cc(=O)n2c1CCOCC2)N1CCN(c2ncccn2)CC1 | nt | nt | nt | nt | nt | i
Cc1ccc(C(=O)Oc2oc(-c3ccco3)nc2C=Nc2ccc(Cl)cc2)cc1 | i | 18µM | i | 23µM | ? | ?
O=C(Nc1cc(C(F)(F)F)cc(C(F)(F)F)c1)c1ccc(Cn2cc(C(F)(F)F)ccc2=O)cc1 | ? | 20.6µM | i | 16.4µM | i | i
C/C(=N\NC(=O)Cc1ccccc1Cl)c1cccnc1 | i | i | i | i | i | i
CN1CCC(N2CCN(C(=O)c3ccncc3)CC2)C1=O (configuration not stated) | nt | nt | nt | nt | nt | i
O=C(COC(=O)CCc1nc2ccccc2s1)Nc1ccc([N+](=O)[O-])cc1C(F)(F)F | nt | nt | nt | nt | nt | i
Cc1cc(C)c(S(=O)(=O)NCC(c2cccnc2)S(=O)(=O)c2ccccc2)c(C)c1 (configuration not stated) | nt | nt | nt | nt | nt | i
O=c1c2c(-c3cccs3)csc2nc(CN2CCOCC2)n1CCOc1ccccc1Cl | nt | nt | nt | nt | nt | i
Cc1nnc(NC(=O)c2ccccc2-c2ccccc2C(=O)O)s1 | i | i | i | i | ? | i
CCOc1ccc(-c2nc(CSCC(=O)NCCCN3CCOCC3)c(C)o2)cc1 | nt | nt | nt | nt | nt | i
SMILES | RORgamma inh | TDP1 cell CPT | Gal4-VP16 FLuc | TDP1 cell noCPT | ELG1 DNA repair | ALOX12 inh
N#Cc1ccc(OC(=O)Cc2ccc3c(c2)OCCO3)cc1 | nt | nt | nt | nt | nt | i
O=C(c1ccco1)N1CCN(C(=O)c2nnn3c2COC(c2ccc(Cl)cc2)C3)CC1 (configuration not stated) | nt | nt | nt | nt | nt | i
CCn1cc(S(=O)(=O)N2CCCCC2c2nc(C3CC3)n[nH]2)cn1 (configuration not stated) | nt | nt | nt | nt | nt | i
Oc1c(N=Nc2ccccn2)ccc2ccccc12 | 0.11µM | 1.5µM | i | 1.6µM | ? | i
CC(C)c1ccc(OCCCCCN2CCOCC2)cc1 | i | ? | i | ? | ? | ?
CCOC(=O)Cc1ccc(NC(=O)NC(C)C(=O)N2CCc3ccccc32)cc1 (configuration not stated) | nt | nt | nt | nt | nt | i
CC(=O)COc1ccc2c3c(c(=O)oc2c1C)CCCCC3 | ? | 15µM | i | ? | ? | i
COc1ccc(S(=O)(=O)Nc2cc(-c3c(O)ccc4ccccc34)c(O)c3ccccc23)cc1 | nt | nt | nt | nt | nt | 8.6µM
CCCCN1CC(c2nc3ccccc3n2CCCCOc2c(C)cccc2C)CC1=O (configuration not stated) | nt | 11.6µM | nt | 7.31µM | nt | i
Cc1ccc(C)c(NC(=S)N/N=C/C(C)c2ccccc2)c1 (configuration not stated) | 0.56µM | ? | 7.1µM | ? | i | ?
COc1cc(NC(=O)c2ccc3c(c2)N(C)C2CCCCN2C3=O)cc(OC)c1OC (configuration not stated) | nt | nt | nt | nt | nt | i
CC(NC(=O)CSc1nnc(-c2cccnc2)n1-c1ccccc1)c1ccc2c(c1)OCCO2 (configuration not stated) | nt | nt | nt | nt | nt | i
COc1ccc(N=[N+]([O-])c2ccc(OC)cc2)cc1 | 8.9µM | i | ? | ? | nt | i
CSc1nnc2n(C)c3c(c(=O)n12)C1(CCCC1)Cc1ccccc1-3 | i | ? | i | 25.9µM | i | i
Cc1ccc(-c2cc(C(=O)NCCc3ccccc3)c3c(-c4ccc(C)cc4)[nH]nc3n2)cc1 | nt | ? | nt | 9.2µM | nt | i
Cc1ccc(Cc2c(-c3ccco3)nc3ccc(Br)cn23)cc1 | nt | ? | nt | ? | nt | 40µM
COc1ccc(CC(=O)N(C)C2CCc3nnc(C)n3CC2)cc1Cl (configuration not stated) | nt | nt | nt | nt | nt | i
CCC(C(=O)N(C)Cc1ccccc1)n1nc(C)c2sc3ccccc3c2c1=O (configuration not stated) | nt | ? | nt | 16µM | nt | i
COCCN(CCOC)CC[C@@H]1CC[C@H](O)[C@@H](C(=O)Nc2ccccc2)O1 | nt | nt | nt | nt | nt | i
Cc1nc(SCC(=O)N(c2ccccc2)c2ccccc2)oc1C | nt | nt | nt | nt | nt | i
Cc1nn(-c2cccc(Cl)c2)c(Cl)c1/C=N/NC(=O)c1cccs1 | ? | 16µM | 13µM | 13µM | i | i
CN(C)c1ccc(-c2nc(-c3cccs3)c(-c3cccs3)[nH]2)cc1 | nt | 10µM | nt | 9.2µM | nt | ?
O=C(c1ccc(Br)cc1)N1CCN(c2nc3ccccc3s2)CC1 | nt | nt | nt | nt | nt | i
CC(=O)NC(=S)NNC(=O)COc1ccc([N+](=O)[O-])cc1 | i | i | i | i | i | i
O=C(COc1c(CO)cc(F)cc1CO)Nc1ccc(F)c(Cl)c1 | nt | nt | nt | nt | nt | i
